Source: the supplement of paper PMC9262897, “Low-cost anti-mycobacterial drug discovery using engineered E. coli” (Nature Communications, 2022)
Counter-ions that a name gives are not always drawn. ± gives the standard deviation of the averaged measurements.

Tested on: E. coli TESEC Mtb Alr
Assay: growth (OD600 after 10 h); higher = more growth (less inhibition)
Conditions: compound 0.1 mM
Protocol: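 TESEC Mtb Alr E. coli, or the Alr+ wild-type control, in 384-well plates with Prestwick library compounds at 0.1 mM and 1% DMSO, across arabinose induction levels of 1E3 to 1E7 nM. Growth is read as OD600 after 10 h at 37 °C in triplicate biological replicates.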

[1] = arabinose 1000 nM, raw OD600 reference: median of DMSO wells 0.294, cell-free background 0.041
[2] = arabinose 10000 nM, raw OD600 reference: median of DMSO wells 0.264, cell-free background 0.041
[3] = arabinose 100000 nM, raw OD600 reference: median of DMSO wells 0.201, cell-free background 0.041
[4] = arabinose 1000000 nM, raw OD600 reference: median of DMSO wells 0.193, cell-free background 0.041
[5] = arabinose 10000000 nM, raw OD600 reference: median of DMSO wells 0.146, cell-free background 0.041

Question: Which growth [1] does the source give for `O=C(NCCN1CCOCC1)c1ccc(Cl)cc1` [Moclobemide] here?
Answer: 0.287 ± 0.0083

Question: What about the growth [2] of the same compound?
Answer: 0.25 ± 0.0059

Question: What about the growth [3] of the same compound?
Answer: 0.225 ± 0.032

Question: What about the growth [4] of the same compound?
Answer: 0.177 ± 0.013

Question: What about the growth [5] of the same compound?
Answer: 0.136 ± 0.0024

Question: What does the source list for `CC(=O)c1ccc2c(c1)N(CCCN1CCC(CCO)CC1)c1ccccc1S2` [Piperacetazine]?
Answer: growth [1]: 0.183 ± 0.0095; growth [2]: 0.276 ± 0.015; growth [3]: 0.222 ± 0.0061; growth [4]: 0.115 ± 0.0049; growth [5]: 0.133 ± 0.0052

Question: Which growth [1] does the source give for `CN(Cc1cnc2nc(N)nc(N)c2n1)c1ccc(C(=O)N[C@@H](CCC(=O)O)C(=O)O)cc1` (racemic) [Amethopterin (R,S)] here?
Answer: 0.273 ± 0.0079

Question: What about the growth [2] of the same compound?
Answer: 0.224 ± 0.011

Question: And the growth [3]?
Answer: 0.206 ± 0.049

Question: And the growth [4]?
Answer: 0.14 ± 0.0075

Question: What about the growth [5] of the same compound?
Answer: 0.144 ± 0.0042

Question: What does the source list for `NCCCC[C@H](N[C@@H](CCc1ccccc1)C(=O)O)C(=O)N1CCC[C@H]1C(=O)O` [Lisinopril]?
Answer: growth [1]: 0.304 ± 0.0053; growth [2]: 0.251 ± 0.0067; growth [3]: 0.213 ± 0.0063; growth [4]: 0.177 ± 0.0033; growth [5]: 0.159 ± 0.0064

Question: For `CCCCN1CCCCC1C(=O)Nc1c(C)cccc1C` (stereo not given) [Bupivacaine hydrochloride], which growth [1] is on record?
Answer: 0.301 ± 0.0072

Question: What about the growth [2] of the same compound?
Answer: 0.247 ± 0.0053

Question: And the growth [3]?
Answer: 0.21 ± 0.0045

Question: What about the growth [4] of the same compound?
Answer: 0.167 ± 0.0039

Question: What about the growth [5] of the same compound?
Answer: 0.157 ± 0.0046

Question: `Cc1ccc(-c2ncc(Cl)cc2-c2ccc(S(C)(=O)=O)cc2)cn1` [Etoricoxib] was tested. Which growth [1] did it give?
Answer: 0.241 ± 0.006

Question: What about the growth [2] of the same compound?
Answer: 0.213 ± 0.0045

Question: What about the growth [3] of the same compound?
Answer: 0.184 ± 0.014

Question: What about the growth [4] of the same compound?
Answer: 0.15 ± 0.0079

Question: And the growth [5]?
Answer: 0.161 ± 0.0033

Question: What does the source list for `CC1(C)O[C@@H]2[C@@H](CO[C@@]3(COS(N)(=O)=O)OC(C)(C)O[C@@H]23)O1` [Topiramate]?
Answer: growth [1]: 0.291 ± 0.0074; growth [2]: 0.2714 ± 0.0027; growth [3]: 0.18 ± 0.018; growth [4]: 0.204 ± 0.0062; growth [5]: 0.136 ± 0.0016

Question: Which growth [1] does the source give for `O=C(C1CCCCC1)N1CC(=O)N2CCc3ccccc3C2C1` (stereo not given) [Praziquantel] here?
Answer: 0.251 ± 0.0052

Question: And the growth [2]?
Answer: 0.237 ± 0.015

Question: And the growth [3]?
Answer: 0.214 ± 0.021

Question: What about the growth [4] of the same compound?
Answer: 0.167 ± 0.01

Question: And the growth [5]?
Answer: 0.141 ± 0.0052
